Results published in PubChem BioAssay (NCI).
This is part of a sample that, as a whole, favours compounds with a hit. Of some 79,000 tested, about 15% had one in any assay. Active and inactive are the calls of the source. No stated cut-off is given here; in the data, active means growth inhibition above about 70%; inactive means the rest.

Assay: NCI Yeast Anticancer Drug Screen. Data for the rad50EPP+ strain (AID 151);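 further: 0% = growth of vehicle-treated control cultures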
Conditions: S. cerevisiae rad50 mutant strain, active compounds read high
Description: Growth inhibition of yeast strains with defined genetic alterations is measured as a screen for potential anti-cancer activity. Selected strains with alterations in DNA damage repair or cell cycle control were exposed to compounds and growth inhibition was measured relative to vehicle treated controls. The strain used in this assay is rad50EPP+

Measured: growth inhibition

S=C(N/N=C(/c1ccccc1)c1ccccn1)N1CCCCCC1
inactive: at 1.2 µM 5% | at 3.7 µM 7% | at 11.0 µM 8% | at 33.0 µM 3% | at 100.0 µM 6%

c1ccc2c(c1)sc1nc3ccncc3nc12
inactive: at 1.2 µM 23% | at 3.7 µM 52% | at 11.0 µM 55%
active: at 33.0 µM 85% | at 100.0 µM 89%

CC(/C=C/c1ccc2c(c1)OCO2)[N+](=O)[O-] (stereo not given)
active: at 1.2 µM 73% | at 3.7 µM 94% | at 11.0 µM 99% | at 33.0 µM 99% | at 100.0 µM 99%

COc1cc(C2SCC(=O)N2c2ccc(-c3ccc(-n4c(-c5ccccc5)nc5ccccc5c4=O)cc3)cc2)cc(OC)c1OC (stereo not given)
inactive: at 1.2 µM -2% | at 3.7 µM -1% | at 11.0 µM 3% | at 33.0 µM 4% | at 100.0 µM -1%

CCOC(=O)c1cc(-c2ccc(Cl)cc2)c([N+](=O)[O-])n1C
active: at 33.0 µM 78% | at 100.0 µM 93%
inactive: at 1.2 µM 16% | at 3.7 µM 23% | at 11.0 µM 48%

Cc1ccc(N)c(S)c1
active: at 11.0 µM 76% | at 33.0 µM 95% | at 100.0 µM 91%
inactive: at 1.2 µM -49% | at 3.7 µM -39%

Cc1nc(-[n+]2nc(-c3ccncc3)nn2-c2ccccc2)sc1C
inactive: at 1.2 µM 3% | at 3.7 µM 16% | at 11.0 µM 41% | at 33.0 µM 44% | at 100.0 µM 36%

CSC(=S)Nc1cccc(C)n1
inactive: at 1.2 µM -15% | at 3.7 µM -19% | at 11.0 µM -27% | at 33.0 µM -24% | at 100.0 µM 68%
